Assay outcomes: PubChem BioAssay, National Center for Advancing Translational Sciences (NCATS)
ASM inhibitor = human S-ASM enzyme inhibition | placental ASM, HMU-PC fluorogenic substrate, 60 min | Potency, µM (highest dose often 57.5 µM), for inactives: top-dose activity change, negative = inhibition, most hits filed as inhibitors | 340,000 compounds, 0.006% hits | AID 504937; also: potency is read from the fitted curve at half-maximal effect
Target sequence (P17405 47-631 limits assumed): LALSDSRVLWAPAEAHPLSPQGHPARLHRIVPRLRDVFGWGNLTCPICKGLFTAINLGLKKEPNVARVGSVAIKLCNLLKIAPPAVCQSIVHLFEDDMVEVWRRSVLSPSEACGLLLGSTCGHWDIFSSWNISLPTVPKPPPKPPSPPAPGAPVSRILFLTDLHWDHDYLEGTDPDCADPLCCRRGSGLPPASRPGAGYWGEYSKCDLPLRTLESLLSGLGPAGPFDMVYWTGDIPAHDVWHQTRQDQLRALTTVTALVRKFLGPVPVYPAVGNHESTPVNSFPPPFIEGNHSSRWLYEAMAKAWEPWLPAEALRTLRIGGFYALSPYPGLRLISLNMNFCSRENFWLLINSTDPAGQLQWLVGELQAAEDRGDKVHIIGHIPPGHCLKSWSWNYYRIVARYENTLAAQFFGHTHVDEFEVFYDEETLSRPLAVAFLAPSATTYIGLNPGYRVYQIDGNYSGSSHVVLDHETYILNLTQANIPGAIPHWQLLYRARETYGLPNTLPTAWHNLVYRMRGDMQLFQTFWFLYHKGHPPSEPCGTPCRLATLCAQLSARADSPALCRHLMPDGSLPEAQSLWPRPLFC
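Fluorogenic HMU-PC substrate (9 uM final) is turned over by placental ASM in 60 min at 37 C after a 10 min compound preincubation. Reaction ended by alkaline stop (pH 10), with fluorescence read at 386/447 nm.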
IL-1B inflam inh = blocks inflammasome-driven IL-1 beta release; THP-1 LPS/ATP IL-1B secretion, AlphaLISA, 16 h; hits give low values; 360,000 compounds, 4.7% hits; activity change, % at 57.5 µM; AID 743279; in the data active = activity change below about -50%; inconclusive = mostly about -30% to -49%; also: % is scaled to controls: 0 for no effect and ±100 for the full control effect
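THP-1 cells pretreated 1 hr with compounds (up to 57.5 uM final), then stimulated with LPS (250 ng/mL final) plus ATP (1.25 mM final); secreted IL-1B measured by AlphaLISA after 16 hr, decreased signal indicating inhibition.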
TDP1 cell CPT = DT40-hTDP1 cell growth loss with CPT | chicken DT40 Tdp1-/-;hTDP1 cells + 20 nM CPT, ATP luminescence, 48 h | Potency, µM (doses to about 46.2 µM), inactives show at the top dose activity change, negative = growth inhibition, usual class: inhibitors | 420,000 compounds, 12% hits | AID 686979; also: potency is read from the fitted curve at half-maximal effect; % is scaled to controls: 0 for no effect and ±100 for the full control effect; nearly all actives have a fitted effect of over 55% in size
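Chicken DT40 Tdp1-/- cells complemented with human TDP1, 400 cells/well, exposed to compounds plus 20 nM camptothecin for at least 48 h at 37 C; viability read as ATP content by CellTiter-Glo luminescence.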
HepG2 viability = kills HepG2 cells in TGF-b inhibitor counter-screen; HepG2 CAGA-GFP viability, ATP luminescence, 18 h; Potency, µM (highest dose often 46.1 µM), without a hit: at the top dose activity change, negative = cytotoxicity, usual class: cytotoxic; 410,000 compounds, 0.76% hits; also: potency is read from the fitted curve at half-maximal effect
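CellTiter-Glo luminescence gave cytotoxicity after 18 hours at 37 degrees C. The cells were HepG2 CAGA-GFP in 1% FBS DMEM, stimulated with 500 pg/mL TGF-beta after compound addition. %Activity was normalised to no-cell wells (complete cell-killing) and DMSO (no toxicity), and curves were fitted and classified.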
TDP1 cell noCPT = qHTS for Inhibitors of human tyrosyl-DNA phosphodiesterase 1 (TDP1): qHTS in cells in absence of CPT; DT40 Tdp1-/- hTDP1 cells, no CPT, ATP luminescence, 48 h; Potency, µM (top dose mostly 46.2 µM), for inactives: top-dose activity change, negative = growth inhibition, hits mostly inhibitors; 420,000 compounds, 15% hits; also: potency is read from the fitted curve at half-maximal effect; % is scaled to controls: 0 for no effect and ±100 for the full control effect; nearly all actives have a fitted effect of over 55% in size
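Growth kinetics read by CellTiter-Glo luminescence after ≥48 hr at 37 °C. Cells: DT40 Tdp1-/- stably carrying human TDP1, 400 per well, compound exposure in the absence of CPT (DMSO vehicle).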
TGFb SMAD3 inh = inhibitors of TGF-b signaling; HepG2 CAGA-GFP TGF-b/SMAD3 reporter, GFP fluorescence, 18 h; TGF-beta stimulated, 500 pg/mL final; Potency, µM (titrated, usually from 46.1 µM), inactives show at the top dose activity, negative = inhibition, usual class: inhibitors; 410,000 compounds, 1.2% hits; also: potency is read from the fitted curve at half-maximal effect; % is scaled to controls: 0 for no effect and ±100 for the full control effect; nearly all actives have a fitted effect of over 65% in size
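Per well, imaged GFP fluorescence of HEPG2 CAGA-GFP cells gives the signal; cells get compound, then TGF-beta (500 pg/mL final), 18 h at 37 degrees C; %Activity versus -TGF-beta and +DMSO controls.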
* hit, by the source's call; i = inactive; ? = inconclusive; . = not tested or not shown. Sampled rows, rich in hits. Any-hit rate of the full collection: about 19%. Unless noted, calls follow the shape of the dose curve; as a rule, active = well fitted curve in the direction sought with a large enough effect; inconclusive = small, poorly fitted or top-dose-only effect, or another doubt; inactive = no such curve, though single readings can be large; an effect the other way counts as inactive or inconclusive.

SMILES	ASM inhibitor	IL-1B inflam inh	TDP1 cell CPT	HepG2 viability	TDP1 cell noCPT	TGFb SMAD3 inh
[O-][n+]1ccc(CC(O)(C(F)(F)F)C(F)(F)F)cc1	.	-10	1%	-10%	-5%	5%
CC1Cc2cc(S(=O)(=O)CCC(=O)NC3CCCCC3)ccc2N1C(=O)C1CC1 (stereo unspecified)	-2%	20	?	3%	0%	7%
COc1ccc(CNC(=O)CSc2cc(=O)n(C)c3ccccc23)cc1	1%	-23	?	-28%	16µM*	-7%
CC(C)C(N)c1csc(NC(=O)Nc2cccc(Cl)c2)n1 (stereo unspecified)	.	?	?	-71%	21µM*	?
COc1ccc(/C=N/NC(=O)c2csc(-n3nc(C)cc3C(F)(F)F)n2)cc1	-3%	-16	?	3%	21µM*	27%
COc1ccc(C(NC(=O)/C=C/c2ccco2)c2ccc(OC)c(OC)c2)cc1OC	-2%	0	-11%	10%	2%	?
CCOC(=O)c1cnc2c(OC)cccc2c1Nc1cccc(O)c1	.	.	.	4%	.	-4%
CC1(C(=O)Nc2ccc3c(c2)OCO3)CCN1Cc1csc2ccccc12 (stereo unspecified)	.	?	23µM*	-13%	?	?
CCN1C(=O)[C@H]2[C@@H](c3ccc(-c4ccc(F)cc4)cc3)N[C@@](CC(C)C)(C(=O)OC)[C@H]2C1=O	1%	-66*	13µM*	-4%	18µM*	1%
COC(=O)c1ccc2c(c1)S(=O)(=O)NC(=NCc1ccco1)S2	-2%	14	5%	4%	-24%	2%
c1ccc(C2=NNC(=NC3CC3)SC2)cc1	7%	-13	?	7.1µM*	18µM*	4%
COc1cc(C2c3c(-c4ccccc4O)n[nH]c3C(=O)N2CCO)ccc1OCC(C)C (stereo unspecified)	.	.	?	-40%	?	?
O=C(COC(=O)c1ccccc1Oc1ccccc1)Nc1ccc(Br)cc1	.	.	1%	.	-22%	.
O=C(NCc1cccnc1)Nc1ccc(Br)cc1	1%	-13	10%	-3%	13%	1%
COC(=O)[C@@]12C[C@@H](CC(=O)NCc3cccs3)C(=O)N(CCc3ccc(OC)c(OC)c3)C1=CCC(C)(C)C2	.	?	21µM*	.	?	.
Fc1ccc(Nc2c(-c3c[nH]c4ccccc34)nc3ccccn23)cc1	.	.	16µM*	-32%	21µM*	-6%
CC1CN(C(=O)N2CCC(C(=O)NC3CCCCCC3)CC2)c2cc(Cl)ccc2O1 (stereo unspecified)	.	.	15µM*	-1%	18µM*	?
Cc1ccc(-c2nn(-c3ccccc3)cc2NC(=O)c2ccccc2)cc1	-6%	?	21µM*	-1%	21µM*	0%
COCCCNC(=O)Cc1c(C)c2c(cc(C)c3c(C(C)(C)C)coc32)oc1=O	-6%	-3	1.3µM*	-46%	1.3µM*	?
Cc1ccc([C@H]2C[C@@H](n3cc(COC(=O)c4ccccc4)nn3)[C@H](O)CN2C(=O)c2cccs2)cc1	.	19	-18%	-38%	?	-5%
COc1ccccc1-c1nc(SCC(=O)Nc2ccccc2F)n[nH]1	-1%	i	?	0%	?	1%
CCNc1ccc(N=Nc2c(C)n(C)n(-c3ccccc3)c2=O)cc1	-16%	22	0%	2%	-15%	30%
CCOC(=O)N1CCN(C(=O)CSc2nnc(-c3cc(OC)cc(OC)c3)o2)CC1	0%	-8	-7%	11%	?	0%
O=C(Nc1ccccn1)c1cccc(S(=O)(=O)N2CCCc3ccccc32)c1	-2%	13	?	-28%	?	-18%
COC(=O)[C@]12CCCCC=C1N(CCc1ccc(OC)c(OC)c1)C(=O)[C@H](CC(=O)NCc1cccs1)C2	.	-29	21µM*	.	16µM*	.
SMILES	ASM inhibitor	IL-1B inflam inh	TDP1 cell CPT	HepG2 viability	TDP1 cell noCPT	TGFb SMAD3 inh
CN(C)c1ccc(-c2ccnc3c2CC(C)(C(=O)Nc2ccc(Cl)cc2)O3)cc1 (stereo unspecified)	.	-23	?	-5%	?	1%
COc1cc(C2N(c3ccccc3)CCN2c2ccccc2)ccc1OC(C)=O	-3%	-24	-30%	2%	-17%	5%
Nc1nc(CN2CCN(C(c3ccccc3)c3ccccc3)CC2)nc(Nc2ccccc2)n1	0%	-22	?	-36%	23µM*	?
CN(Cc1ccccc1)C(=O)c1ccc(NC(=O)C2CCCN(C(=O)OC(C)(C)C)C2)cc1 (stereo unspecified)	-6%	17	?	-17%	18µM*	?
CCc1nc2c(c(=O)c3ccccc3n2C)c(=O)n1C1CCCCCC1	-2%	-7	?	-34%	16µM*	0%
CCN(CC)S(=O)(=O)c1cc(NS(=O)(=O)c2cccc(C(=O)O)c2)ccc1C	-2%	-8	1%	-3%	-12%	12%
O=C(Nc1nc(OCC(F)(F)F)cnc1/C=C\c1ccccc1)c1ccsc1	.	-5	23µM*	-27%	?	7%
O=C(Cc1ccc(F)cc1)NCc1ccc2c(c1)CCN2C(=O)c1ccc(F)cc1	.	.	?	-3%	9.2µM*	22%
COc1ccc(S(=O)(=O)N2CCCCCC2)cc1NC(=O)CN(C)Cc1ccc2c(c1)OCO2	1%	0	?	0%	21µM*	-26%
Cc1ccc(-c2nnc(Nc3cccc(Cl)c3)c3ccccc23)cc1S(=O)(=O)N1CCN(C)CC1	.	.	12µM*	-1%	21µM*	?
CC1CCc2c(sc3nc(C4CC4)nc(N4CCN(C(=O)c5ccco5)CC4)c23)C1 (stereo unspecified)	-14%	-17	?	10µM*	?	?
CCOC(=O)c1c(-c2ccccc2)csc1NC(=O)CSc1nc(N)cc(N)n1	-3%	-10	?	0%	8.2µM*	?
